Data: PubChem BioAssay (NCI)
About 83,000 compounds went through this panel and 20% of them were active in at least one assay; those are over-represented in the sample as a whole.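 Cells were grown in 96-well plates and exposed to the test compound at a single concentration for 48 hours; results are reported as percent growth, with values below 10 considered active.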 Calls of active or inactive are those of the source.

Experiments:
Test in all cases: NCI-60 one-dose screen, 48 h (100 = growth as untreated, 0 = no growth, -100 = all killed)
HCT-15 colon = settings: 10 µM unless noted
HT29 colon = settings: 10 µM unless noted
SNB-75 CNS = settings: 10 µM unless noted
SNB-19 CNS = settings: 10 µM unless noted
U251 CNS = settings: 10 µM unless noted
PC-3 prostate = settings: 10 µM unless noted
SK-MEL-5 melanoma = settings: 10 µM unless noted
UACC-62 melanoma = settings: 10 µM unless noted
LOX IMVI melanoma = settings: 10 µM unless noted
SK-MEL-28 melanoma = settings: 10 µM unless noted
SK-MEL-2 melanoma = settings: 10 µM
EKVX NSCLC = settings: 10 µM unless noted
SN12C renal = settings: 10 µM unless noted
UO-31 renal = settings: 10 µM unless noted
TK-10 renal = settings: 10 µM unless noted
ACHN renal = settings: 10 µM unless noted
A498 renal = settings: 10 µM unless noted
CCRF-CEM leukemia = settings: 10 µM unless noted
MOLT-4 leukemia = settings: 10 µM unless noted
CAKI-1 renal = settings: 10 µM unless noted

Measured: growth

Nc1cc2c(cc1Br)-c1c(C(=O)O)cccc1C2O (stereo not drawn)
inactive: HCT-15 colon 108% | HT29 colon 106% | SNB-75 CNS 90.2% | SNB-19 CNS 99.5% | U251 CNS 97.4% | PC-3 prostate 82.2% | SK-MEL-5 melanoma 99.9% | UACC-62 melanoma 90.9% | LOX IMVI melanoma 95.8% | SK-MEL-28 melanoma 102% | SK-MEL-2 melanoma 131% | EKVX NSCLC 88.3% | SN12C renal 109% | UO-31 renal 102% | TK-10 renal 117% | ACHN renal 108% | A498 renal 129% | CCRF-CEM leukemia 124% | MOLT-4 leukemia 115%

COC(=O)Nc1nc2ccc(C(=O)c3ccc(N(C)C4COC4)cc3)cc2[nH]1
active: HT29 colon 0.909% | SK-MEL-5 melanoma 3.76%
inactive: HCT-15 colon 12.4% | SNB-75 CNS 16.4% | SNB-19 CNS 26.9% | U251 CNS 17.2% | PC-3 prostate 24.2% | UACC-62 melanoma 34.3% | LOX IMVI melanoma 20.4% | SK-MEL-28 melanoma 56.9% | EKVX NSCLC 26.9% | SN12C renal 30.9% | UO-31 renal 45.3% | TK-10 renal 66% | ACHN renal 39% | CAKI-1 renal 31.2% | A498 renal 10% | CCRF-CEM leukemia 15.9% | MOLT-4 leukemia 10.5%

C[C@@H]1COCCN1c1cc(C2([S@](C)(=N)=O)CC2)nc(-c2ccnc3[nH]ccc23)n1
inactive: HCT-15 colon 31.7% | HT29 colon 13.4% | SNB-75 CNS 31.1% | SNB-19 CNS 28% | U251 CNS 32.2% | PC-3 prostate 50.7% | SK-MEL-5 melanoma 21.4% | UACC-62 melanoma 23.7% | SK-MEL-28 melanoma 70.7% | EKVX NSCLC 54.2% | SN12C renal 41% | UO-31 renal 13.2% | TK-10 renal 42.9% | CAKI-1 renal 28.9%
active: LOX IMVI melanoma 2.37% | ACHN renal 7.85% | A498 renal -21.2% | CCRF-CEM leukemia 7.78% | MOLT-4 leukemia 7.26%

C/C(=C(/c1ccc(Cl)cc1)c1ccc(OCCN2CCCC2)cc1)c1ccccc1
inactive: SNB-75 CNS 86.1% | SNB-19 CNS 80.7% | U251 CNS 63.9% | PC-3 prostate 64.5% | SK-MEL-5 melanoma 14.9% | UACC-62 melanoma 48.9% | LOX IMVI melanoma 30.6% | SK-MEL-28 melanoma 62% | EKVX NSCLC 55.2% | SN12C renal 80.8% | UO-31 renal 63% | TK-10 renal 87.7% | ACHN renal 82.9% | CAKI-1 renal 81.8% | A498 renal 77.6% | CCRF-CEM leukemia 59.2% | MOLT-4 leukemia 68.7%
active: HCT-15 colon 8.01% | HT29 colon 4.46%

CN1CC[C@@H](c2c(O)cc(O)c3c(=O)cc(-c4ccccc4Cl)oc23)[C@@H]1CO
active: HCT-15 colon 3.39% | HT29 colon -12.6% | SNB-75 CNS -63.9% | U251 CNS 4.32% | PC-3 prostate 1.22% | SK-MEL-5 melanoma -9% | UACC-62 melanoma -51.4% | LOX IMVI melanoma 6.25% | SK-MEL-28 melanoma -25.6% | EKVX NSCLC 0.493% | UO-31 renal -5.4% | TK-10 renal 5.71% | ACHN renal 4.44% | CAKI-1 renal 5.86% | A498 renal -60.4% | MOLT-4 leukemia 1.59%
inactive: SNB-19 CNS 10.2% | SN12C renal 12.4% | CCRF-CEM leukemia 13.4%

CC#CC(=O)N1CCC[C@H]1c1nc(-c2ccc(C(=O)Nc3ccccn3)cc2)c2c(N)nccn12
inactive: HCT-15 colon 87.8% | HT29 colon 73.4% | SNB-75 CNS 77% | SNB-19 CNS 90.6% | U251 CNS 83.6% | PC-3 prostate 81.1% | SK-MEL-5 melanoma 86.6% | UACC-62 melanoma 77.1% | LOX IMVI melanoma 93.7% | SK-MEL-28 melanoma 88.3% | EKVX NSCLC 92.1% | SN12C renal 72.3% | UO-31 renal 79% | TK-10 renal 72.8% | ACHN renal 73.6% | CAKI-1 renal 72.9% | A498 renal 111% | CCRF-CEM leukemia 71.5% | MOLT-4 leukemia 89.4%

CCOc1cc2ncc(C#N)c(Nc3ccc(OCc4ccccn4)c(Cl)c3)c2cc1NC(=O)/C=C/CN(C)C
inactive: SNB-75 CNS 34.1% | SK-MEL-5 melanoma 14.8% | EKVX NSCLC 20.7% | A498 renal 34.7% | MOLT-4 leukemia 19.9%
active: HCT-15 colon -0.289% | HT29 colon -54.5% | SNB-19 CNS -44.2% | U251 CNS 3.18% | PC-3 prostate 9.27% | UACC-62 melanoma -64.1% | LOX IMVI melanoma -67.8% | SK-MEL-28 melanoma -79.5% | SN12C renal -62.8% | UO-31 renal -85% | TK-10 renal 5.99% | ACHN renal -56% | CAKI-1 renal 5.2% | CCRF-CEM leukemia 3.88%

O=C(c1ccc(/C=C/c2n[nH]c3ccccc23)cc1)N1CCNCC1
active: SNB-75 CNS 0.841% | LOX IMVI melanoma 5.66% | UO-31 renal -7.82%
inactive: HCT-15 colon 40.3% | HT29 colon 13.5% | SNB-19 CNS 68.7% | U251 CNS 58.9% | PC-3 prostate 38.3% | SK-MEL-5 melanoma 53.1% | UACC-62 melanoma 48.7% | SK-MEL-28 melanoma 46.2% | EKVX NSCLC 71% | SN12C renal 22.5% | TK-10 renal 53% | ACHN renal 36.5% | CAKI-1 renal 11.7% | A498 renal 37.9% | CCRF-CEM leukemia 53.2% | MOLT-4 leukemia 19.9%

CC(C)(C)c1cnc(CSc2cnc(NC(=O)C3CCNCC3)s2)o1
active: HT29 colon -9.89% | SNB-75 CNS -39.5% | U251 CNS 2.2% | PC-3 prostate 0.914% | SK-MEL-5 melanoma -47.2% | UACC-62 melanoma -49.7% | LOX IMVI melanoma 6.56% | SK-MEL-28 melanoma -12.8% | UO-31 renal -4.7% | TK-10 renal 5.16% | ACHN renal 9.41% | A498 renal -31.7% | CCRF-CEM leukemia 7.55% | MOLT-4 leukemia 0.905%
inactive: HCT-15 colon 22.8% | SNB-19 CNS 12.4% | EKVX NSCLC 22.7% | SN12C renal 11.8% | CAKI-1 renal 16.5%

N#Cc1ccc(-n2nnc3ccccc32)cc1C#N
inactive: HCT-15 colon 99.8% | HT29 colon 108% | SNB-75 CNS 121% | SNB-19 CNS 112% | U251 CNS 91.3% | PC-3 prostate 101% | SK-MEL-5 melanoma 97.6% | UACC-62 melanoma 94.5% | LOX IMVI melanoma 99.4% | SK-MEL-28 melanoma 104% | EKVX NSCLC 79.2% | SN12C renal 101% | UO-31 renal 88.5% | TK-10 renal 134% | ACHN renal 103% | CAKI-1 renal 85.4% | A498 renal 72.8% | CCRF-CEM leukemia 93.1% | MOLT-4 leukemia 93.3%

N#Cc1c(NC(=O)c2ccco2)[n+]([O-])c2cc(F)c(F)cc2[n+]1[O-]
inactive: HCT-15 colon 70.5% | HT29 colon 93.6% | SNB-75 CNS 83.3% | SNB-19 CNS 85.7% | U251 CNS 92.3% | PC-3 prostate 80.7% | SK-MEL-5 melanoma 61.3% | UACC-62 melanoma 88.4% | LOX IMVI melanoma 83.4% | SK-MEL-28 melanoma 94.5% | SK-MEL-2 melanoma 97.2% | EKVX NSCLC 109% | SN12C renal 94.9% | TK-10 renal 80.2% | ACHN renal 97.8% | CAKI-1 renal 66.7% | CCRF-CEM leukemia 67.2% | MOLT-4 leukemia 75%

CCS(=O)(=O)N1CCN(c2ccc(Nc3ncc(C(N)=O)c(NC4CC4)n3)cc2)CC1
inactive: HCT-15 colon 58.2% | HT29 colon 76.2% | SNB-75 CNS 88% | SNB-19 CNS 105% | U251 CNS 93.4% | PC-3 prostate 92.4% | SK-MEL-5 melanoma 66.8% | UACC-62 melanoma 101% | LOX IMVI melanoma 73.7% | SK-MEL-28 melanoma 83.3% | EKVX NSCLC 91.6% | SN12C renal 62.8% | UO-31 renal 52.9% | TK-10 renal 87.3% | ACHN renal 85.1% | CAKI-1 renal 97.6% | A498 renal 95.6% | CCRF-CEM leukemia 27.6% | MOLT-4 leukemia 51.7%

CCN(CC)CCOc1ccc(/C(=C(\C)c2ccc(Cl)cc2)c2ccc(Cl)cc2)cc1
inactive: HCT-15 colon 21.7% | SNB-75 CNS 116% | SNB-19 CNS 79.3% | U251 CNS 54% | PC-3 prostate 70.7% | SK-MEL-5 melanoma 38% | UACC-62 melanoma 88.4% | LOX IMVI melanoma 35.4% | SK-MEL-28 melanoma 75.6% | EKVX NSCLC 88.6% | SN12C renal 76.5% | UO-31 renal 64.8% | TK-10 renal 87.6% | ACHN renal 94.5% | CAKI-1 renal 83.4% | A498 renal 79.6% | CCRF-CEM leukemia 43.1% | MOLT-4 leukemia 50.7%
active: HT29 colon 8.96%

CN1[C@@H]2CC[C@H]1/C(=C\c1ccccc1)C1=C2[C@@H](c2ccccc2)C(C#N)=C(N)O1
inactive: HCT-15 colon 81.1% | HT29 colon 67.7% | SNB-75 CNS 80.4% | SNB-19 CNS 83.6% | U251 CNS 77.7% | PC-3 prostate 72.8% | SK-MEL-5 melanoma 74.1% | UACC-62 melanoma 73.9% | LOX IMVI melanoma 97.8% | SK-MEL-28 melanoma 104% | EKVX NSCLC 98.4% | SN12C renal 75.2% | UO-31 renal 61.7% | TK-10 renal 89.5% | ACHN renal 97.4% | CAKI-1 renal 87.4% | A498 renal 70.3% | CCRF-CEM leukemia 70.6% | MOLT-4 leukemia 67.4%

O=[N+]([O-])c1cc(Br)cc2c1[nH]c1ccc(Br)cc12
inactive: HCT-15 colon 81.8% | HT29 colon 58.8% | SNB-75 CNS 19.9% | SNB-19 CNS 81.1% | U251 CNS 58.4% | PC-3 prostate 60% | SK-MEL-5 melanoma 88.1% | UACC-62 melanoma 67.7% | LOX IMVI melanoma 38% | SK-MEL-28 melanoma 89.8% | EKVX NSCLC 60.2% | SN12C renal 82.7% | UO-31 renal 25.5% | TK-10 renal 52.8% | ACHN renal 32.9% | CAKI-1 renal 51.4% | A498 renal 76.2% | CCRF-CEM leukemia 65.2% | MOLT-4 leukemia 77.1%

CCN(CCO)CCCOc1ccc2c(Nc3cc(CC(=O)Nc4cccc(F)c4)[nH]n3)ncnc2c1
inactive: HCT-15 colon 52.5% | SNB-75 CNS 76.3% | SNB-19 CNS 39.1% | U251 CNS 39.8% | PC-3 prostate 62.6% | SK-MEL-5 melanoma 63.3% | LOX IMVI melanoma 17.8% | EKVX NSCLC 51.8% | SN12C renal 46.9% | UO-31 renal 50.4% | TK-10 renal 31.5% | ACHN renal 48.9% | CAKI-1 renal 35.4% | A498 renal 47.4% | CCRF-CEM leukemia 40.3% | MOLT-4 leukemia 36.3%
active: HT29 colon -1.18% | UACC-62 melanoma -4.86% | SK-MEL-28 melanoma -6.81%
